Screens: PubChem, National Center for Advancing Translational Sciences (NCATS)
SW480 rerep: DNA re-replication induction in SW480 cells; 340,000 tested, 1.8% active; Potency, µM (titrated, usually from 46.1 µM), for the others: at the highest dose re-replication activation, hits mostly activators; SW480 DNA re-replication, Hoechst DNA content imaging, 48 h; further: % of control where 0% means no effect; nearly all actives have a fitted effect of over 55% in size
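First, 250 cells per well were seeded. Next, compound or vehicle (23 nL) was pinned in, plates sat 48 hr at 37 C. Finally Hoechst was added for 40 min before fluorescence scanning.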
MCF10A rereplic: DNA re-replication induction in MCF 10a cells; MCF 10A DNA re-replication, Hoechst nuclear intensity, 48 h; AID 624296; Potency, µM (top dose mostly 46.1 µM), for inactives: top-dose activity, positive = re-replication, most hits filed as activators; 350,000 tested, 2.9% active; further: % of control where 0% means no effect; nearly all actives have a fitted effect of over 50% in size
KB-3-1 tox: kills parental KB-3-1 adenocarcinoma cells; Potency, µM (top dose mostly 46.1 µM), hits mostly cytotoxic; 400,000 tested, 1.4% active; KB-3-1 viability, CellTiter-Glo ATP luminescence, 72 h; further: on the % scale 0 is the no-effect control and ±100 the full control effect; nearly all actives have a fitted effect of over 60% in size
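Screening of KB-3-1 cells (DMEM, 10% FBS, phenol-red free) ran from lowest to highest compound concentration; after 72 h at 37 °C viability was read luminescently and curves fitted.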
HT1080-NT tox: kills 2HG-producing HT-1080-NT fibrosarcoma cells | HT-1080-NT fibrosarcoma viability, CellTiter-Glo ATP luminescence, 48 h | Potency, µM (highest dose often 46.1 µM), for inactives: at the top dose activity, negative = less viability, actives largely listed as cytotoxic | 360,000 tested, 1.6% active | AID 686970;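 further: NT is the 2HG producing partner of a matched IDH1 knockdown line; 0% = DMSO-treated cells and -100% = media-only wells without cells; nearly all actives have a fitted effect of over 55% in size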
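Luminescent CellTiter-Glo readout after 48 hours of compound exposure at 37 degrees C defined viability of HT-1080-NT cells. Activity was normalized to DMSO wells and cell-free media wells; concentration-response curves were fitted and assigned curve classes.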
HT1080 IDH1KD tx: HT-1080 IDH1 knockdown cell toxicity (counter line) | 360,000 tested, 2% active | Potency, µM (doses to about 46.1 µM), without a hit: at the highest dose activity, negative = toxicity, most hits filed as cytotoxic | HT-1080 IDH1 knockdown viability, ATP luminescence, 48 h;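 further: 0% = DMSO wells and -100% = cell-free medium wells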
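CellTiter-Glo luminescence after 48 h compound exposure at 37 degrees C of IDH1-knockdown HT-1080 cells in 5% FBS RPMI. %Activity scaled between DMSO wells and cell-free media wells, with curves fitted and assigned curve classes.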
KB-V1 cytotox: KB-V1 MDR subline cytotoxicity; KB-V1 MDR cells viability, CellTiter-Glo, 72 h; Potency, µM (titrated, usually from 46.1 µM), most hits filed as cytotoxic; 400,000 tested, 3.4% active; AID 1347076; further: on the % scale 0 is the no-effect control and ±100 the full control effect; nearly all actives have a fitted effect of over 60% in size
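Luminescent ATP read-out (CellTiter-Glo, 10 min) measures survival of drug-selected KB-V1 MDR cells after 72 h, 37 degrees C compound exposure. Medium: phenol-red-free DMEM, 10% FBS. Values from fitted concentration-response curves.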
* marks the source's active call; other numbers are inactive results; i = inactive; ? = inconclusive; · = no result shown; [ ] = another dose, or the depositor's remark. Rows were chosen to be rich in hits. Some 7.9% of all compounds tested hit in one or more screens of this group. The call rests on the fitted dose curve; in most records, active means well fitted curve in the direction sought with a large enough effect; inconclusive means small, poorly fitted or top-dose-only effect, or another doubt; inactive means no such curve, though single readings can be large; an effect the other way counts as inactive or inconclusive. Potency means the concentration at half of the fitted maximal effect.

SMILES	SW480 rerep	MCF10A rereplic	KB-3-1 tox	HT1080-NT tox	HT1080 IDH1KD tx	KB-V1 cytotox
CN(C)CCOC(=O)CCCCCCCCC(=O)OCCN(C)C	3.66µM*	-1.0%	i	11.1%	30.0%	i
O=C(Cc1cccs1)Nc1nc2c(s1)CCCC2	5.0%	?	?	?	1.12µM*	11.6µM*
CCOC(=O)c1sc(=S)n(-c2ccc(OC)cc2)c1C	-2.8%	?	i	2.7%	-4.8%	i
CS/C(N)=N/N=C/c1cc(Br)cc(Br)c1O	?	?	i	0.0%	-6.3%	?
Cc1ccc(-c2nc3cccc(C)n3c2Nc2ccc(F)cc2)o1	·	·	·	-18.5%	-20.4%	·
CN(C)S(=O)(=O)c1ccc(Nc2nc(C3CC3)nc3c2nnn3Cc2ccccc2Cl)cc1	8.5%	13.9%	2.91µM*	?	5.8µM*	?
COc1ccc(C(C)(C)C)cc1NC(=O)Nc1ccc2c(c1)OCO2	?	?	i	-0.8%	?	23.1µM*
CCOc1ccc(-n2c(Cc3ccccc3)nnc2SCc2nc(-c3ccccc3C)no2)cc1	·	·	i	·	·	i
O=C1C=CC(=C(c2ccc(O)cc2)c2ccc(O)cc2)C=C1	?	6.51µM*	5.8µM*	9.2µM*	11.6µM*	?
Cc1nc2c(-c3ccc(F)cc3)c(C)nn2c(C)c1CCC(=O)N1CCC(Cc2ccccc2)CC1	1.4%	20.6µM*	?	-1.1%	-11.1%	i
CCc1ccccc1NC(=O)Nc1ccc2snnc2c1	·	·	i	·	·	i
O=C(OCC1CCCO1)c1ccc2c(c1)N(Cc1ccccc1F)C(=O)c1ccccc1S2(=O)=O (configuration not stated)	·	·	i	·	·	i
Cc1ccc(CNC(=O)Cn2cc(C(=O)c3ccc(Cl)cc3)c(=O)c3ccc(C)nc32)cc1	·	·	i	·	·	i
COc1cc(/C=N/Nc2ncnc3sc4c(c23)CCC4)ccc1O	23.1µM*	?	?	-23.4%	?	i
O=C(/C=C/c1ccc(O)c([N+](=O)[O-])c1)c1ccc2ccccc2c1	?	7.31µM*	i	-14.4%	?	i
COCCCN1C(=O)C(CC(=O)NCc2cccc3ccccc23)CC(C(=O)N(C)C)=C1C (configuration not stated)	·	·	i	13.5%	-1.6%	i
CC(C)[C@@H]1CC2=C(C(=O)OC(C)(C)O2)[C@H](CCc2ccccc2)O1	·	·	i	-15.3%	16.4µM*	i
Oc1cccc(/C=N/N2CCN(C3c4ccccc4-c4ccccc43)CC2)c1	0.3%	?	i	?	23.1µM*	i
COc1ccc([N+](=O)[O-])cc1NC(c1nnc(-c2ccccc2)o1)c1ccccc1F (configuration not stated)	·	·	i	·	·	i
COc1ccc(-c2cc(C(=O)Nc3c(C)nn(Cc4ccccc4Cl)c3C)no2)cc1	7.7%	10.3µM*	i	1.6%[9.24 µM]	-21.3%	i
N#Cc1c(-c2ccc(Cl)cc2)c(C#N)c(=O)n(N)c1N	-8.6%	-4.5%	i	-5.2%	-1.9%	i
CC(C)C[C@H]1CNC(=S)N1C[C@H]1CCCN1C[C@H](Cc1ccccc1)N1C[C@H](Cc2ccc(O)cc2)N(CC2CCCCCC2)C1=S	·	·	?	20.6µM*	14.6µM*	?
COc1cc(NC(=O)Nc2cccc(Cl)c2)c(OC)cc1NC(=O)CN1CCCCC1	?	?	?	?	20.6µM*	?
Cc1noc(C)c1S(=O)(=O)Nc1ccc(C(=O)Nc2ccc(C(C)C)cc2)cc1	·	·	i	·	·	i
COc1ccc(OCCNC(=O)C2(C)CCN2Cc2ccc3ccccc3c2)cc1 (configuration not stated)	·	·	?	?	?	i
SMILES	SW480 rerep	MCF10A rereplic	KB-3-1 tox	HT1080-NT tox	HT1080 IDH1KD tx	KB-V1 cytotox
CCN(c1ccc(N=Cc2c(O)n(Cc3ccc(OC)cc3)c(=O)c3ccccc23)cc1)C(C)C	?	7.31µM*	i	10.7%	19.5%	i
CCc1ccc(NC(=O)CN2C(=O)CSc3ccc(S(=O)(=O)N(C)C)cc32)cc1	·	·	i	·	·	i
COc1ccc(CNc2cccc3[nH]c(C(F)(F)F)nc23)cc1	-4.8%	42.6%	i	?	?	i
COc1ccc2c(c1)OC[C@H]1[C@H]2N2C(=O)c3cc(OC)c(OC)cc3NC(=O)[C@@]2(C)[C@H]1c1ccccc1	20.6µM*	18.4µM*	i	?	?	?
Cc1ccc(C(=O)N/N=C/c2nc3ccccc3n2C)cc1	1.0%	-1.7%	?	8.91µM*	10µM*	?
COc1ccc(CNc2nc(SCC(=O)NCc3ccco3)nc3ccccc23)cc1	-0.7%	20.0%	i	5.4%	?	6.51µM*
CC(C)Oc1ccc(C(=O)NC2(C(F)(F)F)NC(=O)N(CCCc3ccccc3)C2=O)cc1 (configuration not stated)	?	13.8%	?	-2.0%	?	9.2µM*
NS(=O)(=O)c1ccc(CCNC(=O)c2cccc(S(=O)(=O)N3CCc4ccccc43)c2)cc1	·	·	i	-5.1%	-15.5%	i
O=C(CSc1nnc(-c2ccncc2)n1-c1ccccc1)N1CCN(c2ccc(Cl)cc2)CC1	-10.4%	?	i	10.2%	4.7%	16.4µM*
C=C[C@@H]1c2cc(C)ccc2N(S(=O)(=O)c2ccc(C)cc2)[C@H](c2ccc(C(C)(F)F)cc2)C1(C#N)C#N	·	·	i	·	·	i
CC1=C(C(=O)Nc2cccnc2)C(c2ccccc2)n2nc(SCc3ccccc3Cl)nc2N1 (configuration not stated)	·	·	i	·	·	?
COc1ccc(-c2nc(C(=O)Nc3cccc(C(C)=O)c3)nn2-c2ccccc2Cl)cc1	·	·	i	·	·	i
Cc1ccc(-c2cc(C(=O)NCc3ccco3)no2)cc1	-1.1%	?	i	21.5%	-3.5%	i
COc1ccc2sc3c(=O)[nH]c4ccccc4c3c2c1	4.7%	?	?	-22.1%	-15.0%	?
COc1cnc(-c2ccccn2)nc1NC(C)C	6.51µM*	23.1µM*	?	?	?	7.31µM*
O=C(Nc1cccc(C(F)(F)F)c1)c1cc(-c2ccc(Cl)cc2)on1	·	·	i	·	·	i
Cc1cc(C)c2c(=O)[nH]c(SCC(=O)c3ccc(C(C)C)cc3)nc2n1	-6.1%	?	i	10.6%	11.6%	16.4µM*
CCCCOc1ccc(CSC2=NCCN2)cc1[N+](=O)[O-]	?	20.6µM*	?	?	-22.3%	?
CCCN(CCC)Cc1c(C(=O)N/N=C/c2c[nH]c3ccccc23)nnn1-c1nonc1N	?	?	i	?	29.1µM*	i
